Test results published in PubChem BioAssay (NCI).
About 83,000 compounds went through this panel and 20% of them were active in at least one assay; those are over-represented in the sample as a whole.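 The endpoint reported here, percent growth, reads 100 for growth as untreated, 0 for no net growth and -100 for all cells dead.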 Calls of active or inactive are those of the source. The calls were made as follows: active = growth percent below 10; inactive = the rest.

Key:
Test in all cases: NCI-60 one-dose screen, 48 h (100 = growth as untreated, 0 = no growth, -100 = all killed)
[1] = tested on: RPMI-8226 leukemia; conditions: 10 µM unless noted
[2] = tested on: OVCAR-8 ovarian; conditions: 10 µM unless noted
[3] = tested on: OVCAR-5 ovarian; conditions: 10 µM unless noted
[4] = tested on: OVCAR-4 ovarian; conditions: 10 µM unless noted
[5] = tested on: IGROV1 ovarian; conditions: 10 µM unless noted
[6] = tested on: OVCAR-3 ovarian; conditions: 10 µM unless noted
[7] = tested on: HS 578T breast; conditions: 10 µM unless noted
[8] = tested on: NCI/ADR-RES ovarian; conditions: 10 µM unless noted
[9] = tested on: T-47D breast; conditions: 10 µM unless noted
[10] = tested on: BT-549 breast; conditions: 10 µM unless noted
[11] = tested on: MDA-MB-435 melanoma; conditions: 10 µM unless noted
[12] = tested on: SW-620 colon; conditions: 10 µM unless noted
[13] = tested on: MCF7 breast; conditions: 10 µM
[14] = tested on: HCT-116 colon; conditions: 10 µM unless noted
[15] = tested on: HCC-2998 colon; conditions: 10 µM unless noted
[16] = tested on: KM12 colon; conditions: 10 µM unless noted

Measured: growth

CC1=NCC2NC(=O)NC(C)=C12 (stereo not given)
inactive: [1] 100% | [2] 105% | [3] 97.4% | [4] 106% | [5] 97% | [6] 105% | [7] 93.6% | [8] 106% | [9] 113% | [10] 96.4% | [11] 98.4% | [12] 99.9% | [13] 111% | [14] 101% | [15] 113% | [16] 104%

COc1cc(/C=C2\CCC/C(=C\c3cc(CN4CCOCC4)c(O)c(OC)c3)C2=O)cc(CN2CCOCC2)c1O
active: [16] 9.12%
inactive: [1] 19.9% | [2] 19% | [3] 34% | [4] 36.1% | [5] 50.7% | [6] 19.4% | [7] 55.1% | [8] 23.3% | [9] 63.3% | [10] 52.5% | [11] 27.4% | [12] 31.1% | [13] 21.1% | [14] 23.3% | [15] 62.1%

CCN1C(=O)N(CC)C2C1NN=c1s/c(=C3\C(=O)N(CC(C)(C)C)c4ccccc43)c(=O)n12 (stereo not given)
active: [6] -18.4% | [11] -21.3% | [14] 7.62%
inactive: [1] 36.7% | [2] 32.7% | [3] 51.1% | [4] 27.6% | [5] 24.1% | [7] 18.9% | [8] 11.3% | [9] 58.1% | [10] 21.7% | [12] 42.8% | [13] 20.2% | [15] 26.7% | [16] 17.6%

COc1cc(/C=C2\CN(S(=O)(=O)c3ccccc3)C/C(=C\c3cc(CN4CCCC4)c(O)c(OC)c3)C2=O)cc(CN2CCCC2)c1O
active: [1] -13.3% | [3] -9.14% | [5] -27.6% | [11] -37.1% | [12] 4.93% | [13] 5.38% | [14] -81.1% | [15] -87.9% | [16] -56.3%
inactive: [2] 19.2% | [4] 34.8% | [6] 11.1% | [7] 33.6% | [8] 92.7% | [9] 32.3% | [10] 33.5%

COc1cc2nc(NC3CCC3)nc(NC3CCN(C(C)C)CC3)c2cc1OC
active: [1] -7.43% | [9] -7.17% | [11] -48%
inactive: [2] 58.2% | [3] 97.2% | [4] 62.5% | [5] 75.1% | [6] 85.7% | [7] 66.2% | [8] 96.9% | [10] 72.5% | [12] 38.7% | [13] 29.5% | [14] 48.1% | [15] 22.7% | [16] 62.9%

CC(=O)c1ccc(Nc2nc(NCCO)nc(Nc3ccc(Cl)cc3)n2)cc1
inactive: [1] 89.5% | [2] 93.4% | [3] 96.1% | [4] 95.7% | [5] 98.7% | [6] 95.5% | [7] 87.2% | [8] 91.9% | [9] 79.9% | [10] 97.3% | [11] 59.4% | [12] 94.5% | [13] 69.1% | [15] 105% | [16] 90.8%

NCCOc1ccccc1/C=C1\c2ccccc2-c2ccc([N+](=O)[O-])cc21
active: [1] -48.6% | [2] -38.7% | [6] -49.8% | [11] -53.8% | [12] -82.4% | [13] -60.9% | [15] -53.3% | [16] -59.9%
inactive: [3] 22.3% | [4] 30.3% | [5] 23.8% | [7] 26.3% | [8] 23.5% | [9] 12.5% | [10] 84.8%

O=C(N=Nc1c(O)[nH]c2ccccc12)c1oc2ccccc2c1CN1CCN(c2ccccc2)CC1
inactive: [7] 27.3% | [10] 11.4% | [11] 26.3% | [15] 33.6% | [16] 23.1%
active: [1] 7.75% | [2] 6.9% | [3] 3.76% | [4] -79% | [5] -5.86% | [6] -69.9% | [8] -34.9% | [9] -17.7% | [12] 0.43% | [13] -22.7%

NCCNc1nc2ccccc2c2c(=O)c3cc(F)cc(Cl)c3sc12
inactive: [5] 71.9% | [7] 59.9% | [10] 84.8% | [15] 16.2%
active: [1] -33.1% | [2] -49.2% | [3] -81.6% | [4] -73.4% | [6] -88.6% | [8] -44.9% | [9] -45.6% | [11] -95.2% | [12] -78.9% | [13] -91.6% | [16] -82.6%

OCCNc1nc(Nc2ccc(C3=NN(c4cc(Cl)cc(Cl)c4)C(c4ccc(C(F)(F)F)cc4)C3)cc2)nc(N2CCOCC2)n1 (stereo not given)
inactive: [1] 71.7% | [2] 68.1% | [3] 95.3% | [4] 64% | [5] 93% | [6] 86.1% | [7] 62.8% | [8] 68.3% | [10] 99.3% | [11] 66.5% | [12] 94% | [13] 30.1% | [14] 66.8% | [15] 76.3% | [16] 68.6%
